Laboratory results published in PubChem BioAssay AID1159580 (chemical genetic matrix, 2015).
Hit rate of the full screen: of about 5,500 compounds, about 2,000 (36%) were called active. Another 18% or so got no clear call; they are omitted. No stated cut-off is given here; in the data, active means normalized growth mostly below about 0.91 (no sharp cut-off); inconclusive means no clear call, values can overlap the other calls; inactive means mostly above about 0.92. The list shows a part of the results.

Test: chemical genetic growth profiling, strain panel (AID 1159580);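 further: tested at 20 µM; growth read once vehicle control cultures reached saturation at 30 °C; 1 = growth at the plate median or of vehicle wells; lower values mean less growth of the strain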
Details: growth OD

Measured: normalized growth

OC[C@H]1O[C@@H](O[C@H]2[C@H](O)[C@@H](O)[C@@H](O)O[C@@H]2CO)[C@H](O)[C@@H](O)[C@@H]1O
inactive: S. cerevisiae deletion strains, locus YJR075W, strain HOC1, active compounds read low 1.02 | S. cerevisiae deletion strains, locus YKL009W, strain mrt4, active compounds read low 1.1 | S. cerevisiae deletion strains, locus YKL068W, active compounds read low 1 | S. cerevisiae deletion strains, locus YKL085W, strain MDH1 (second series), active compounds read low 1.04 | S. cerevisiae deletion strains, locus YKL085W, strain MDH1, active compounds read low 1.04 | S. cerevisiae deletion strains, locus YKL160W, strain elf1, active compounds read low 1.02 | S. cerevisiae deletion strains, locus YKL190W, strain CNB1, active compounds read low 1.01 | S. cerevisiae deletion strains, locus YKR001C, strain vps1, active compounds read low 1.02 | S. cerevisiae deletion strains, locus YKR026C, strain gcn3, active compounds read low 0.992 | S. cerevisiae deletion strains, locus YKR091W, strain srl3, active compounds read low 1 | S. cerevisiae deletion strains, locus YLL001W, strain dnm1, active compounds read low 0.98 | S. cerevisiae deletion strains, locus YLL026W, active compounds read low 0.994 | S. cerevisiae deletion strains, locus YLL041C, strain sdh2, active compounds read low 1.02 | S. cerevisiae deletion strains, locus YLR027C, strain aat2, active compounds read low 1.01 | S. cerevisiae deletion strains, locus YLR039C, strain RIC1, active compounds read low 1.11 | S. cerevisiae deletion strains, locus YLR058C, strain SHM2, active compounds read low 1.02 | S. cerevisiae deletion strains, locus YLR102C, strain apc9, active compounds read low 1.02 | S. cerevisiae deletion strains, locus YLR113W, strain HOG1, active compounds read low 1.06 | S. cerevisiae deletion strains, locus YLR221C, strain rsa3, active compounds read low 0.98 | S. cerevisiae deletion strains, locus YLR258W, strain gsy2, active compounds read low 1.01 | S. cerevisiae deletion strains, locus YLR262C, strain YPT6 (second series), active compounds read low 1.04 | S. cerevisiae deletion strains, locus YLR262C, strain YPT6, active compounds read low 1.05 | S. cerevisiae deletion strains, locus YLR268W, strain sec22, active compounds read low 1.04 | S. cerevisiae deletion strains, locus YLR320W, strain mms22, active compounds read low 0.997 | S. cerevisiae deletion strains, locus YLR330W, strain CHS5, active compounds read low 1.02 | S. cerevisiae deletion strains, locus YLR342W, strain FKS1 (second series), active compounds read low 1.09 | S. cerevisiae deletion strains, locus YLR342W, strain FKS1, active compounds read low 1.01 | S. cerevisiae deletion strains, locus YLR357W, strain rsc2, active compounds read low 0.975 | S. cerevisiae deletion strains, locus YLR370C, strain arc18, active compounds read low 1.01 | S. cerevisiae deletion strains, locus YLR371W, strain rom2, active compounds read low 1.01 | S. cerevisiae deletion strains, locus YLR384C, strain iki3, active compounds read low 0.992 | S. cerevisiae deletion strains, locus YLR418C, strain cdc73, active compounds read low 0.975 | S. cerevisiae deletion strains, locus YML016C, strain PPZ1, active compounds read low 1.01 | S. cerevisiae deletion strains, locus YML032C, strain rad52, active compounds read low 1 | S. cerevisiae deletion strains, locus YML120C, strain ndi1, active compounds read low 1.01 | S. cerevisiae deletion strains, locus YML124C, strain tub3, active compounds read low 1.01 | S. cerevisiae deletion strains, locus YMR058W, strain fet3, active compounds read low 1 | S. cerevisiae deletion strains, locus YMR078C, strain ctf18, active compounds read low 1.01 | S. cerevisiae deletion strains, locus YMR125W, strain sto1, active compounds read low 0.993 | S. cerevisiae deletion strains, locus YMR129W, active compounds read low 1.01 | S. cerevisiae deletion strains, locus YMR205C, strain PFK2, active compounds read low 1.01 | S. cerevisiae deletion strains, locus YMR223W, strain ubp8, active compounds read low 0.993 | S. cerevisiae deletion strains, locus YMR231W, strain pep5, active compounds read low 0.992 | S. cerevisiae deletion strains, locus YMR263W, strain SAP30, active compounds read low 1.01 | S. cerevisiae deletion strains, locus YMR307W, strain GAS1, active compounds read low 1.07 | S. cerevisiae deletion strains, locus YNL067W, strain RPL9B, active compounds read low 1.02 | S. cerevisiae deletion strains, locus YNL071W, strain lat1, active compounds read low 1.02 | S. cerevisiae deletion strains, locus YNL153C, strain GIM3, active compounds read low 1.01 | S. cerevisiae deletion strains, locus YNL183C, strain NPR1, active compounds read low 0.968 | S. cerevisiae deletion strains, locus YNL209W, strain ssb2, active compounds read low 1.01 | S. cerevisiae deletion strains, locus YNL233W, strain BNI4, active compounds read low 1.01 | S. cerevisiae deletion strains, locus YNL248C, strain rpa49, active compounds read low 0.98 | S. cerevisiae deletion strains, locus YNL250W, strain rad50, active compounds read low 1.03 | S. cerevisiae deletion strains, locus YNL271C, strain bni1, active compounds read low 1.02 | S. cerevisiae deletion strains, locus YNL298W, strain CLA4, active compounds read low 0.999 | S. cerevisiae deletion strains, locus YNL307C, strain MCK1, active compounds read low 1.02 | S. cerevisiae deletion strains, locus YNL322C, strain KRE1 (second series), active compounds read low 0.996 | S. cerevisiae deletion strains, locus YNL322C, strain KRE1, active compounds read low 1.02 | S. cerevisiae deletion strains, locus YNR049C, strain mso1, active compounds read low 0.998 | S. cerevisiae deletion strains, locus YNR052C, strain pop2, active compounds read low 1.01 | S. cerevisiae deletion strains, locus YOL006C, strain TOP1, active compounds read low 1.15 | S. cerevisiae deletion strains, locus YOL012C, strain htz1 1.74 | S. cerevisiae deletion strains, locus YOL147C, strain pex11, active compounds read low 1.01 | S. cerevisiae deletion strains, locus YOR001W, strain rrp6, active compounds read low 0.988 | S. cerevisiae deletion strains, locus YOR061W, strain CKA2, active compounds read low 1.03 | S. cerevisiae deletion strains, locus YOR069W, strain VPS5, active compounds read low 1.01 | S. cerevisiae deletion strains, locus YOR070C, strain gyp1, active compounds read low 1 | S. cerevisiae deletion strains, locus YOR080W, strain dia2, active compounds read low 0.988 | S. cerevisiae deletion strains, locus YOR083W, strain WHI5, active compounds read low 1.06 | S. cerevisiae deletion strains, locus YOR106W, strain vam3, active compounds read low 1.04 | S. cerevisiae deletion strains, locus YOR136W, strain idh2, active compounds read low 1.01 | S. cerevisiae deletion strains, locus YOR144C, strain elg1, active compounds read low 1 | S. cerevisiae deletion strains, locus YOR184W, strain ser1, active compounds read low 1.02 | S. cerevisiae deletion strains, locus YOR231W, strain MKK1, active compounds read low 1 | S. cerevisiae deletion strains, locus YOR265W, strain rbl2, active compounds read low 1 | S. cerevisiae deletion strains, locus YOR270C, strain vph1, active compounds read low 1.13 | S. cerevisiae deletion strains, locus YOR290C, strain snf2, active compounds read low 1.03 | S. cerevisiae deletion strains, locus YOR316C, strain cot1, active compounds read low 1.02 | S. cerevisiae deletion strains, locus YPL051W, strain arl3, active compounds read low 0.992 | S. cerevisiae deletion strains, locus YPL078C, strain atp4, active compounds read low 1.01 | S. cerevisiae deletion strains, locus YPL106C, strain sse1, active compounds read low 1.02 | S. cerevisiae deletion strains, locus YPL240C, strain hsp82, active compounds read low 1 | S. cerevisiae deletion strains, locus YPL241C, strain CIN2, active compounds read low 1 | S. cerevisiae deletion strains, locus YPL256C, strain CLN2, active compounds read low 0.975 | S. cerevisiae deletion strains, locus YPR119W, strain clb2, active compounds read low 1.01 | S. cerevisiae deletion strains, locus YPR141C, strain kar3, active compounds read low 1 | S. cerevisiae deletion strains, locus YPR163C, strain tif3, active compounds read low 1 | S. cerevisiae deletion strains, locus YPR167C, strain met16, active compounds read low 1.02 | S. cerevisiae deletion strains, strain wtn01, active compounds read low 1.06 | S. cerevisiae strains, strain wild type, active compounds read low 1.02
